Results published in PubChem BioAssay (Tox21).
Results filed as inconclusive are left out. A number with no mark means an inactive call. Active and inactive are the calls of the source. Unless noted, calls follow the shape of the full dose curve.

Tested on: not listed separately
Assay: p53 small molecule agonists, cell-based qHTS assay (AID 1963582; active = well fitted activation curve with a large enough effect in the signal ratio in the repeat runs, not every such curve was filed as active; the % refers to the signal ratio)
Settings: HCT-116 p53RE-bla reporter, beta-lactamase FRET ratio, 16 h; series mostly up to 66 µM; activation: at the top concentration
Summary of the method: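 p53RE-bla beta-lactamase reporter cells rested 5 h at 37 C/5% CO2, then received compounds in DMSO by pin transfer and were incubated 16 h at 37 C. LiveBLAzer B/G FRET substrate was loaded for 2 h at room temperature before fluorescence reading.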
% is scaled to controls: 0 for no effect and ±100 for the full control effect.

Compound	activation
CCC(=O)Oc1ccc2c(c1)CC[C@@H]1[C@@H]2CC[C@@]2(C)[C@H]1C[C@@H](OC(=O)CC)[C@@H]2OC(=O)CC	0.226% [at 30.3 µM]
C[C@H](O)C(=O)Nc1c(I)c(C(=O)NC(CO)CO)c(I)c(C(=O)NC(CO)CO)c1I	0.389% [at 30.3 µM]
CC1(C)CCC(C)(C)c2cc(NC(=O)c3ccc(C(=O)O)cc3)ccc21	-4.09% [at 30.3 µM]
O=C=NCc1cccc(CN=C=O)c1	-3.35% [at 13.5 µM]
CCCCC(=O)O[C@]1(C(=O)CO)CC[C@H]2[C@@H]3CCC4=CC(=O)CC[C@]4(C)[C@H]3[C@@H](O)C[C@@]21C	-6.74% [at 30.3 µM]
CC[C@H](NC(C)C)[C@H](O)c1ccc(O)c2[nH]c(=O)ccc12	1.17% [at 30.3 µM]
O=[N+]([O-])c1ccc(CO)cc1	1.79%
CCN(CC)c1ccc(C=O)cc1	-1.31%
O=c1[nH]c(=O)n([C@H]2O[C@H](CO)[C@@H](O)[C@@H]2O)cc1/C=C\Br	-0.545% [at 30.3 µM]
O=C(O)c1cc(O)c2c(c1)C(=O)c1cccc(O)c1C2=O	-4.55%
CC(=O)Nc1ccc(N)cc1	-0.327%
Nc1ccccc1O	-1.53%
CCCCCCCCCC=O	-0.104%
CN1CCN(c2c(F)cc3c(=O)c(C(=O)O)cn4c3c2OCN4C)CC1	-0.645% [at 13.5 µM]
COc1ccc2sc(C(=O)Nc3nnn[nH]3)c(OC(C)C)c2c1	-5.65%

Biological target: 5-hydroxytryptamine receptor 2A (Homo sapiens) (UniProt P28223)
Assay: 5-hydroxytryptamine receptor 2A (HTR2A) small molecule antagonists, cell-based qHTS assay (AID 1963586); also: nearly all actives have a fitted effect of over 45% in size; also: potency is read from the fitted curve at half-maximal effect
Settings: HTR2A-CHO cells, DOI-induced calcium flux, fluorescence; series mostly up to 61.5 µM; activity, negative = inhibition: at the top concentration
Summary of the method: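 Antagonist-mode intracellular calcium assay: DOI (4 nM) added after 5 min compound pre-incubation at room temperature to dye-loaded HTR2A-CHO cells. Fluorescence followed for 3 min, sampled every second.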

Sequence of 5-hydroxytryptamine receptor 2A (Homo sapiens) (P28223 whole entry, looked up): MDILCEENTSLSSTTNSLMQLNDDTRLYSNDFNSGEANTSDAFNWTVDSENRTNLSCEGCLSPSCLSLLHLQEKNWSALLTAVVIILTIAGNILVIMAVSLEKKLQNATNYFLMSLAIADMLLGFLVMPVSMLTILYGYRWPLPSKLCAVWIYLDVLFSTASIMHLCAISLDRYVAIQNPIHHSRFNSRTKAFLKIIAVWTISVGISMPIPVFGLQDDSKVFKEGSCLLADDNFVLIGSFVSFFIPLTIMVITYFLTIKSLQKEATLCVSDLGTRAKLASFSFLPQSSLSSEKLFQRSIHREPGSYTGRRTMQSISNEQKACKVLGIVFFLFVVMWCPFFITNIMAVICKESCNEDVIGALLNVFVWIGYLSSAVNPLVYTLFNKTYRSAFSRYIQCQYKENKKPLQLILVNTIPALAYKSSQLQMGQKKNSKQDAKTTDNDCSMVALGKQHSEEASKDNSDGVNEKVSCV

Compound	activity, negative = inhibition	Potency
c1cc2c3c(c1)ccc1cccc(c13)C2	71.7%	
CCOC(=O)N1CCC(Nc2ccc(Cl)cc2N)CC1	1.24% [at 28.5 µM]	
CCCCCC(=O)OCCc1ccccc1	-57.5%	
COc1cc(C(C)C)ccc1C	-13.4% [at 12.7 µM]	
CCCCCCCCCCOCC(O)CN (stereo not given)		18.3 µM (active)
CC(C)(Oc1ccc(Cl)cc1)C(=O)OCCCOC(=O)C(C)(C)Oc1ccc(Cl)cc1	-3.35% [at 28.5 µM]	
CCCCCCCC(=O)Oc1c(Br)cc(C#N)cc1Br	-39.6%	
O=C(C(Cl)Cl)N1CCOC12CCCCC2	-2.57%	
COc1ccc(-c2coc3cc(O)ccc3c2=O)cc1	3.57%	
COc1ccc2nc(SCc3ncc(C)c(OC)c3C)[nH]c2c1	-1.69% [at 28.5 µM]	
O=S(=O)(O)c1ccc(Cl)cc1	0.151%	
CC(C)OC(=O)C(C)N(C(=O)c1ccccc1)c1ccc(F)c(Cl)c1 (stereo not given)	14.5%	
CCOC(=O)c1c(N)sc2c1CCN(Cc1ccccc1)C2	-3.68% [at 28.5 µM]	
CN(C)CCCCl	-7.76%	
CCCCNc1c(C(=O)OCC)c(C)nc2c1cnn2CC	6.5% [at 28.5 µM]	
C=C(C)C(=O)OC1CC(C)CC(C)(C)C1 (stereo not given)	16.7%	
Nc1cc(C(=O)O)ccc1Cl	3.69%	
O=C(NC1CCN(CCc2c[nH]c3ccccc23)CC1)c1ccccc1		0.46 µM (active)
O=C(O)CCCc1c[nH]c2ccccc12	-0.8%	
NC(CO)C(=O)NNCc1ccc(O)c(O)c1O (stereo not given)	35.8% [at 28.5 µM]	

Compound	activity, negative = inhibition	Potency
CCN(CC)c1cccc(C)c1	1.54%	
CCCC(C)c1ccccc1O (stereo not given)	-28.3%	
CCO[Si](C)(CCCOCC1CO1)OCC (stereo not given)	8.46%	
O=C(O)c1cn(C2CC2)c2cc(Cl)c(F)cc2c1=O	5.29% [at 28.5 µM]	
CCCC(=O)O[C@]1(C(=O)CC)CC[C@H]2[C@@H]3CCC4=CC(=O)CC[C@]4(C)[C@H]3[C@@H](O)C[C@@]21C	-25.2% [at 28.5 µM]	
CCC(=O)Oc1ccc2c(c1)CC[C@@H]1[C@@H]2CC[C@@]2(C)[C@H]1C[C@@H](OC(=O)CC)[C@@H]2OC(=O)CC	13.3% [at 28.5 µM]	
C[C@H](O)C(=O)Nc1c(I)c(C(=O)NC(CO)CO)c(I)c(C(=O)NC(CO)CO)c1I	59.3% [at 28.5 µM]	
CC1(C)CCC(C)(C)c2cc(NC(=O)c3ccc(C(=O)O)cc3)ccc21	-23.7% [at 28.5 µM]	
O=C=NCc1cccc(CN=C=O)c1	11.7% [at 12.7 µM]	
CCCCC(=O)O[C@]1(C(=O)CO)CC[C@H]2[C@@H]3CCC4=CC(=O)CC[C@]4(C)[C@H]3[C@@H](O)C[C@@]21C	-29.2% [at 28.5 µM]	
CC[C@H](NC(C)C)[C@H](O)c1ccc(O)c2[nH]c(=O)ccc12	-80% [at 28.5 µM]	
O=[N+]([O-])c1ccc(CO)cc1	12.7%	
CCN(CC)c1ccc(C=O)cc1	2.97%	
O=c1[nH]c(=O)n([C@H]2O[C@H](CO)[C@@H](O)[C@@H]2O)cc1/C=C\Br	33.2% [at 28.5 µM]	
O=C(O)c1cc(O)c2c(c1)C(=O)c1cccc(O)c1C2=O	-26%	
CC(=O)Nc1ccc(N)cc1	12.4%	
Nc1ccccc1O	-4.04%	
CCCCCCCCCC=O	-2.08%	
CN1CCN(c2c(F)cc3c(=O)c(C(=O)O)cn4c3c2OCN4C)CC1	-5.02% [at 12.7 µM]	
COc1ccc2sc(C(=O)Nc3nnn[nH]3)c(OC(C)C)c2c1	11.4%	

Biological target: 5-hydroxytryptamine receptor 2A (Homo sapiens) (UniProt P28223)
Assay: 5-hydroxytryptamine receptor 2A (HTR2A) small molecule agonists, cell-based qHTS assay (AID 1963587); also: nearly all actives have a fitted effect of over 30% in size; also: potency is read from the fitted curve at half-maximal effect
Settings: HTR2A-CHO cells, calcium flux fluorescence, agonist mode; series mostly up to 76.8 µM; activation: at the top concentration
Summary of the method: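 HTR2A-CHO cells, plated 18 h at 37 C/5% CO2, dye-loaded 1 h at 37 C; compounds in DMSO added by pin tool (agonist mode). Intracellular calcium flux read as kinetic fluorescence on FDSS over 2 min at 1 s intervals.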

Compound	activation	Potency
c1cc2c3c(c1)ccc1cccc(c13)C2	0.0561%	
CCOC(=O)N1CCC(Nc2ccc(Cl)cc2N)CC1	18.3% [at 35.6 µM]	
CCCCCC(=O)OCCc1ccccc1	-6.25%	
COc1cc(C(C)C)ccc1C	0.168% [at 15.9 µM]	
CCCCCCCCCCOCC(O)CN (stereo not given)		9.52 µM (active)
CC(C)(Oc1ccc(Cl)cc1)C(=O)OCCCOC(=O)C(C)(C)Oc1ccc(Cl)cc1	-10.1% [at 35.6 µM]	
CCCCCCCC(=O)Oc1c(Br)cc(C#N)cc1Br	-0.0638%	
O=C(C(Cl)Cl)N1CCOC12CCCCC2	-1.93%	
COc1ccc(-c2coc3cc(O)ccc3c2=O)cc1	-1.26%	
COc1ccc2nc(SCc3ncc(C)c(OC)c3C)[nH]c2c1	-5.33% [at 35.6 µM]	
O=S(=O)(O)c1ccc(Cl)cc1	-0.463%	
CC(C)OC(=O)C(C)N(C(=O)c1ccccc1)c1ccc(F)c(Cl)c1 (stereo not given)	1.01%	
CCOC(=O)c1c(N)sc2c1CCN(Cc1ccccc1)C2	8.12% [at 35.6 µM]	
CN(C)CCCCl	-1.29%	
CCCCNc1c(C(=O)OCC)c(C)nc2c1cnn2CC	0.327% [at 35.6 µM]	
C=C(C)C(=O)OC1CC(C)CC(C)(C)C1 (stereo not given)	-0.9%	
Nc1cc(C(=O)O)ccc1Cl	0.459%	
O=C(NC1CCN(CCc2c[nH]c3ccccc23)CC1)c1ccccc1	-1.88% [at 35.6 µM]	
O=C(O)CCCc1c[nH]c2ccccc12	-1.28%	
NC(CO)C(=O)NNCc1ccc(O)c(O)c1O (stereo not given)	-9.91% [at 35.6 µM]	

Compound	activation	Potency
CCN(CC)c1cccc(C)c1	-0.546%	
CCCC(C)c1ccccc1O (stereo not given)	-0.336%	
CCO[Si](C)(CCCOCC1CO1)OCC (stereo not given)	1.17%	
O=C(O)c1cn(C2CC2)c2cc(Cl)c(F)cc2c1=O	1.19% [at 35.6 µM]	
CCCC(=O)O[C@]1(C(=O)CC)CC[C@H]2[C@@H]3CCC4=CC(=O)CC[C@]4(C)[C@H]3[C@@H](O)C[C@@]21C	4.82% [at 35.6 µM]	
CCC(=O)Oc1ccc2c(c1)CC[C@@H]1[C@@H]2CC[C@@]2(C)[C@H]1C[C@@H](OC(=O)CC)[C@@H]2OC(=O)CC	2.7% [at 35.6 µM]	
C[C@H](O)C(=O)Nc1c(I)c(C(=O)NC(CO)CO)c(I)c(C(=O)NC(CO)CO)c1I	-2.77% [at 35.6 µM]	
CC1(C)CCC(C)(C)c2cc(NC(=O)c3ccc(C(=O)O)cc3)ccc21	-0.733% [at 35.6 µM]	
O=C=NCc1cccc(CN=C=O)c1	3.99% [at 15.9 µM]	
CCCCC(=O)O[C@]1(C(=O)CO)CC[C@H]2[C@@H]3CCC4=CC(=O)CC[C@]4(C)[C@H]3[C@@H](O)C[C@@]21C	-4.25% [at 35.6 µM]	
CC[C@H](NC(C)C)[C@H](O)c1ccc(O)c2[nH]c(=O)ccc12	5.06% [at 35.6 µM]	
O=[N+]([O-])c1ccc(CO)cc1	-4.5%	
CCN(CC)c1ccc(C=O)cc1	-4.05%	
O=c1[nH]c(=O)n([C@H]2O[C@H](CO)[C@@H](O)[C@@H]2O)cc1/C=C\Br	2.1% [at 35.6 µM]	
O=C(O)c1cc(O)c2c(c1)C(=O)c1cccc(O)c1C2=O	14.3%	
CC(=O)Nc1ccc(N)cc1	4.39%	
Nc1ccccc1O	3.1%	
CCCCCCCCCC=O	-3.59%	
CN1CCN(c2c(F)cc3c(=O)c(C(=O)O)cn4c3c2OCN4C)CC1	-1.68% [at 15.9 µM]	
COc1ccc2sc(C(=O)Nc3nnn[nH]3)c(OC(C)C)c2c1	2.77%	
